Source: PubChem BioAssay (Tox21)
Inconclusive results are not listed. Calls of active or inactive are those of the source. Unless noted, calls come from the whole dose curve; as a rule, active = well fitted curve in the direction sought with a large enough effect in the repeat runs; inconclusive = weak or mixed curves; inactive = no such curve, though single readings can be large; an effect the other way counts as inactive or inconclusive.

Assays:
[1] = molecular target: Aryl hydrocarbon receptor (Homo sapiens) (UniProt P35869); test: qHTS assay to identify small molecule that activate the aryl hydrocarbon receptor (AhR) signaling pathway (AID 743085);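 note: HG2L7.5c1 human HepG2 liver cells with stably integrated DRE-driven firefly reporter; series mostly up to about 70 µM; nearly all actives have a fitted effect of over 15% in size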
Summary of the method: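 A multiplexed format paired cell viability (CellTiter-Fluor fluorescence) with AhR-dependent luciferase output (ONE-Glo luminescence) in the same wells of HepG2 DRE-luc cells after 24 h compound exposure at 37C.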

[2] = qHTS assay to identify small molecule that activate the aryl hydrocarbon receptor (AhR) signaling pathway - cell viability counter screen (AID 743086);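 note: HepG2 liver cells carrying the AhR DRE luciferase reporter; series mostly up to about 70 µM; nearly all actives have a fitted effect of over 45% in size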
Summary of the method: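 HepG2-AhR-luc (HG2L7.5c1) cells, 4000/well, treated 24 h at 37 C with compound; viability measured as CellTiter-Fluor fluorescence after 30 min in the same wells as the luciferase read.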

[3] = molecular target: Peroxisome proliferator-activated receptor gamma (Homo sapiens) (UniProt P37231); test: qHTS assay to identify small molecule agonists of the peroxisome proliferator-activated receptor gamma (PPARg) signaling pathway (AID 743094; active = well fitted activation curve with a large enough effect in the signal ratio in the repeat runs, not every such curve was filed as active; the % refers to the signal ratio)
Summary of the method: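 Quantitative HTS agonist mode: stable HEK293H line with UAS-beta-lactamase reporter under PPARg control, 17 h compound exposure at 37C, fluorescence after 1 h FRET substrate loading at room temperature.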

[4] = molecular target: Peroxisome proliferator-activated receptor gamma (Homo sapiens) (UniProt P37231); test: qHTS assay to identify small molecule antagonists of the peroxisome proliferator-activated receptor gamma (PPARg) signaling pathway (AID 743191; calls by dose curve; note: series mostly up to about 63 µM; nearly all actives have a fitted effect of over 30% in size)
Summary of the method: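 GeneBLAzer PPARg UAS-bla HEK293H cells, 5 h post-plating, exposed to compounds 17 h at 37C. LiveBLAzer B/G FRET substrate added for 1 h at room temperature; beta-lactamase reporter read by fluorescence intensity.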

[5] = qHTS assay to identify small molecule antagonists of the peroxisome proliferator-activated receptor gamma (PPARg) signaling pathway - cell viability counter screen (AID 743194); note: nearly all actives have a fitted effect of over 55% in size
Summary of the method: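 Cytotoxicity counter screen in PPARg-bla HEK293H cells, same wells as reporter assay. Compounds plus 50 nM rosiglitazone (final) for 17 h at 37 C, then viability read by CellTiter-Glo luminescence.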

[6] = qHTS assay for small molecule agonists of the antioxidant response element (ARE) signaling pathway - cell viability counter screen (AID 743203; calls by dose curve; note: nearly all actives have a fitted effect of over 55% in size)
Summary of the method: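 Seeded at 2,000 cells/well, ARE-bla HepG2 cells were incubated 5 hrs before compound addition. After 16 hrs of treatment at 37C with 5% CO2, CellTiter-Glo reagent was added and luminescence read 30 min later.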

[7] = qHTS assay for small molecule activators of the heat shock response signaling pathway (AID 743210; active = well fitted activation curve with a large enough effect in the signal ratio in the repeat runs, with a control signal flat, not every such curve was filed as active; the % refers to the signal ratio;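 note: HeLa cells with beta-lactamase reporter driven by heat shock elements; series mostly up to about 63 µM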)
Summary of the method: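 Quantitative high-throughput format using an engineered HeLa line in which heat shock response elements drive beta-lactamase; after 5 h with compound, cells received a B/G FRET substrate and fluorescence was read.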

[8] = qHTS assay to identify small molecule agonists of the peroxisome proliferator-activated receptor delta (PPARd) signaling pathway - cell viability counter screen (AID 743211); note: nearly all actives have a fitted effect of over 55% in size
Summary of the method: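 Tox21 library compounds, delivered in DMSO, were incubated 17 h with PPARd-bla HEK293H cells; cytotoxicity was taken from CellTiter-Glo luminescence read 30 min after reagent addition.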

[9] = molecular target: Peroxisome proliferator-activated receptor delta (Homo sapiens) (UniProt Q03181); test: qHTS assay to identify small molecule agonists of the peroxisome proliferator-activated receptor delta (PPARd) signaling pathway (AID 743212; calls by dose curve)
Summary of the method: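 Quantitative high-throughput agonist screen in a HEK293H beta-lactamase reporter line under UAS control. Compounds in DMSO, at 37 C. Fluorescence read after 2 h with FRET substrate at room temperature.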

[10] = qHTS assay to identify small molecule antagonists of the peroxisome proliferator-activated receptor delta (PPARd) signaling pathway - cell viability counter screen (AID 743213); note: nearly all actives have a fitted effect of over 50% in size
Summary of the method: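 Same-well viability: cells pre-incubated 5 h, dosed with compound plus 300 nM L165041, kept 17 h at 37 C, FRET substrate 2 h RT, then CellTiter-Glo 30 min RT and luminescence.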

[11] = molecular target: Peroxisome proliferator-activated receptor delta (Homo sapiens) (UniProt Q03181); test: qHTS assay to identify small molecule antagonists of the peroxisome proliferator-activated receptor delta (PPARd) signaling pathway (AID 743215; active = well fitted inhibition curve with a large enough effect in the signal ratio in the repeat runs, not every such curve was filed as active; the % refers to the signal ratio;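 note: cells stimulated with agonist L165041 at 300 nM final during compound exposure; series mostly up to about 62 µM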)
Summary of the method: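 Inhibition of L165041-driven (300 nM final) PPARd signaling is scored in HEK293H UAS-bla cells. Exposure lasts 17 h at 37 C; beta-lactamase activity is then read by FRET substrate fluorescence after 2 h at room temperature.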

[12] = molecular target: Bile acid receptor (Homo sapiens) (UniProt Q96RI1); test: qHTS assay to identify small molecule antagonists of the farnesoid-X-receptor (FXR) signaling pathway (AID 743217; active = well fitted inhibition curve with a large enough effect in the signal ratio in the repeat runs, not every such curve was filed as active; the % refers to the signal ratio)
Summary of the method: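 Antagonist mode against 50 uM (final) chenodeoxycholic acid stimulation in FXR-bla HEK 293T cells, 16 h at 37 °C. Inhibition detected as reduced beta-lactamase activity via LiveBLAzer B/G FRET fluorescence after 2 h at room temperature.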

[13] = qHTS assay to identify small molecule agonists of the farnesoid-X-receptor (FXR) signaling pathway - cell viability counter screen (AID 743218); note: nearly all actives have a fitted effect of over 45% in size
Summary of the method: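 Cytotoxicity counter-screen run in parallel, same wells: FXR-UAS-bla HEK 293T cells dosed 16 h at 37 C, viability read by CellTiter-Glo luminescence after 30 min at room temperature.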

[14] = molecular target: Bile acid receptor (Homo sapiens) (UniProt Q96RI1); test: qHTS assay to identify small molecule agonists of the farnesoid-X-receptor (FXR) signaling pathway (AID 743220; active = well fitted activation curve with a large enough effect in the signal ratio in the repeat runs, not every such curve was filed as active; the % refers to the signal ratio)
Summary of the method: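 Beta-lactamase reporter under UAS control in GeneBLAzer FXR HEK 293T cells (5000/well) measured with LiveBLAzer FRET substrate after 2 h at room temperature. Compound exposure lasted 16 h at 37C.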

[15] = qHTS assay to identify small molecule antagonists of the farnesoid-X-receptor (FXR) signaling pathway - cell viability counter screen (AID 743221; active = well fitted cell-killing curve with a large enough effect in the repeat runs, not every such curve was filed as active; note: nearly all actives have a fitted effect of over 50% in size)
Summary of the method: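 Cytotoxicity is taken from ATP luminescence (CellTiter-Glo, 30 min, room temperature) in FXR-bla HEK 293T cells previously incubated 16 h at 37 C with compound and chenodeoxycholic acid at 50 uM final.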

[16] = molecular target: Vitamin D3 receptor (Homo sapiens) (UniProt P11473); test: qHTS assay to identify small molecule agonists of the vitamin D receptor (VDR) signaling pathway (AID 743222; calls by dose curve)
Summary of the method: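 Quantitative HTS agonist-mode screen: compounds in DMSO were pin-transferred onto VDR-bla cells and incubated 16 h at 37C, 5% CO2. Reporter activity was detected with LiveBLAzer B/G FRET substrate after 2 h at room temperature.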

[17] = qHTS assay to identify small molecule agonists of the vitamin D receptor (VDR) signaling pathway - cell viability counter screen (AID 743224); note: series mostly up to about 63 µM; nearly all actives have a fitted effect of over 50% in size
Summary of the method: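 Viability is measured in the same wells as the VDR-bla reporter assay: after 16 h compound treatment and 2 h substrate loading, CellTiter-Glo is added and luminescence read 30 min later.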

[18] = qHTS assay for small molecule activators of the heat shock response signaling pathway - cell viability counter screen (AID 743209); note: nearly all actives have a fitted effect of over 50% in size; note: potency is the fitted concentration of half-maximal effect
Summary of the method: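 First, HSE-bla HeLa cells were seeded at 1500 cells/well and kept overnight at 37 C. Next, compounds were pinned in and incubated 5 h. After the FRET substrate step, CellTiter-Glo was added and luminescence read 30 min later.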

[19] = qHTS assay for small molecule agonists of the antioxidant response element (ARE) signaling pathway (AID 743202; active = well fitted activation curve with a large enough effect in the signal ratio in the repeat runs, not every such curve was filed as active; the % refers to the signal ratio)
Summary of the method: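 Agonist mode reporter screen: HepG2 cells with ARE-controlled beta-lactamase are incubated with test compounds for 16 h at 37 C, and beta-lactamase activity is measured as fluorescence of cleaved B/G FRET substrate.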

[20] = molecular target: Vitamin D3 receptor (Homo sapiens) (UniProt P11473); test: qHTS assay to identify small molecule antagonists of the vitamin D receptor (VDR) signaling pathway (AID 743223; active = well fitted inhibition curve with a large enough effect in the signal ratio in the repeat runs, not every such curve was filed as active; the % refers to the signal ratio)
Summary of the method: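 Quantitative HTS in VDR-bla reporter cells stimulated with 1alpha,25-dihydroxyvitamin D3, 3 nM final. Compound exposure 16 h, 37C, 5% CO2. Read-out: beta-lactamase FRET substrate fluorescence, 2 h RT.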

Measured: Potency

Peroxisome proliferator-activated receptor gamma (Homo sapiens), sequence (P37231 whole entry, looked up): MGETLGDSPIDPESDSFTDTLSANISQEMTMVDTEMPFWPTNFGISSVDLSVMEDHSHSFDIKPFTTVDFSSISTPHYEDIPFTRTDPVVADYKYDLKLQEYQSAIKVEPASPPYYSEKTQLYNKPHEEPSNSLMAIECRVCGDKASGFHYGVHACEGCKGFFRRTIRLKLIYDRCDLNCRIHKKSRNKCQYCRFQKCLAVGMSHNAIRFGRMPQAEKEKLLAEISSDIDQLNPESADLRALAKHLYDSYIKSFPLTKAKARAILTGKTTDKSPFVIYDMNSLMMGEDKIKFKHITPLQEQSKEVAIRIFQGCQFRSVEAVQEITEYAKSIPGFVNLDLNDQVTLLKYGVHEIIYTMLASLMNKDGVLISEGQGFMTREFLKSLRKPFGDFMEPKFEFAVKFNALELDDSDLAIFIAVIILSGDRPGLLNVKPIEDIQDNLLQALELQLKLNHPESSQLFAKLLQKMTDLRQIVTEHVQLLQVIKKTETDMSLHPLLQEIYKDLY
Peroxisome proliferator-activated receptor delta (Homo sapiens), sequence (Q03181 whole entry, looked up): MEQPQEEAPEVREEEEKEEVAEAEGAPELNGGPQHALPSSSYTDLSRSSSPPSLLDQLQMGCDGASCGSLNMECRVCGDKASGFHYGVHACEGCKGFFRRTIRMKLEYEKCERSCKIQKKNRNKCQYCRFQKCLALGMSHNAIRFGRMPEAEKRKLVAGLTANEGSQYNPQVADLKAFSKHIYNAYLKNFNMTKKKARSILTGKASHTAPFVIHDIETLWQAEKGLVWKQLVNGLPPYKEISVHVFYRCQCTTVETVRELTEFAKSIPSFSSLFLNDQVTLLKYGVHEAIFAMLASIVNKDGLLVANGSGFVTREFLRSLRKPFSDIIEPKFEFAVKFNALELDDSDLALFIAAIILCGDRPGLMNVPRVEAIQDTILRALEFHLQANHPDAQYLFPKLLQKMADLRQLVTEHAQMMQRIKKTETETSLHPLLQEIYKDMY
Bile acid receptor (Homo sapiens), sequence (Q96RI1 whole entry, looked up): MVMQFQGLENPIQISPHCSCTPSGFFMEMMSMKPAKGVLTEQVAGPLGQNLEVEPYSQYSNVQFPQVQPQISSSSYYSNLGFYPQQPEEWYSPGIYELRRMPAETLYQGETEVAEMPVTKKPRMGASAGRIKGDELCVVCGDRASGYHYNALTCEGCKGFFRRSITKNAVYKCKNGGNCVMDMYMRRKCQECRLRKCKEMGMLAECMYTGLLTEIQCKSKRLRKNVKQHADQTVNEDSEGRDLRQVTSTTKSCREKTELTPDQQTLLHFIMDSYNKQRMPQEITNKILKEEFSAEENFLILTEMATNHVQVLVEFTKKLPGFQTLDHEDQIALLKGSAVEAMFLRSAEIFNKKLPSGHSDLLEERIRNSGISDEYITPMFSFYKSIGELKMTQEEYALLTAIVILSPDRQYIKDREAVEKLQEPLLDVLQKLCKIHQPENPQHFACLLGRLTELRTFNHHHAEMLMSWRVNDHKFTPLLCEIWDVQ
Vitamin D3 receptor (Homo sapiens), sequence (P11473 whole entry, looked up): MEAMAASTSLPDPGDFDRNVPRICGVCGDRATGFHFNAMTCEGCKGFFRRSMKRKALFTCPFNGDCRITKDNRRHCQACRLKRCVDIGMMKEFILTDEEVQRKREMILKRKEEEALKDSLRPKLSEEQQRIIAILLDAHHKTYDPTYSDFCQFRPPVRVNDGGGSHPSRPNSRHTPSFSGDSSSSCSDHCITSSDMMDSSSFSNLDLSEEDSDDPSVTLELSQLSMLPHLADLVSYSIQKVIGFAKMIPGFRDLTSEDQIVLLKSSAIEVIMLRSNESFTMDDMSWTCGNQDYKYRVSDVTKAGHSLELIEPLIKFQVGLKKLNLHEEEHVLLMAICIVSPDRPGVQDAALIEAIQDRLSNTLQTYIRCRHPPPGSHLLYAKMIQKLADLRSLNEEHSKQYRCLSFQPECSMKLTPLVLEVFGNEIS
Aryl hydrocarbon receptor (Homo sapiens), sequence (P35869 whole entry, looked up): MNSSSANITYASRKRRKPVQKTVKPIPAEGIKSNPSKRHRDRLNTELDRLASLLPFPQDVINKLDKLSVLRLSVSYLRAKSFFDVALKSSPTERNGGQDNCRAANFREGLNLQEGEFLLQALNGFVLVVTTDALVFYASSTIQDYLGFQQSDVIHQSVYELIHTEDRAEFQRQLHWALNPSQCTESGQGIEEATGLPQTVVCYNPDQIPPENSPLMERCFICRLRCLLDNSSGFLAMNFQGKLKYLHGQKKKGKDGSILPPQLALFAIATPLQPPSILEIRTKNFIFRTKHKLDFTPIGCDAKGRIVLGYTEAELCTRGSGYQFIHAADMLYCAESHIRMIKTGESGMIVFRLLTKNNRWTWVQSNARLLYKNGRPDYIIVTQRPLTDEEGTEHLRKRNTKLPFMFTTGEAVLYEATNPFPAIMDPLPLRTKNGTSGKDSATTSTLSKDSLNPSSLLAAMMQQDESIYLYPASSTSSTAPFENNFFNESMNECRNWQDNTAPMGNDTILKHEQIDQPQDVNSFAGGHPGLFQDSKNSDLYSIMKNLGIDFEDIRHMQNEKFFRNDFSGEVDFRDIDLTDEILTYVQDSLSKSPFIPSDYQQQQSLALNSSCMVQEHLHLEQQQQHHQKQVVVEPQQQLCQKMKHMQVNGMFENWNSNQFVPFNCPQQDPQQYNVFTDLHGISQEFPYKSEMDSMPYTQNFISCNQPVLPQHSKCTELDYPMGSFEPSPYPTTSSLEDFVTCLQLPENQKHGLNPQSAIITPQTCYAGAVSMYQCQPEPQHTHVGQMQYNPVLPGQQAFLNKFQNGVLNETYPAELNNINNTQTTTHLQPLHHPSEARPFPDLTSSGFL

Cc1ccc(N(CCO)CCO)cc1
not listed: [18] | [19] | [20]
inactive: all other assays above

CS(=O)(=O)c1ccc([C@@H](C[C@H]2CCC(=O)C2)C(=O)Nc2cnccn2)cc1Cl
not listed: [7] | [8] | [10] | [11] | [12] | [14] | [19] | [20]
inactive: all other assays above

CCCCOC(=O)CCCCC(=O)OCCCC
not listed: [4] | [10] | [12] | [14] | [18]
inactive: all other assays above

CCCCCCCC/C=C\CCCCCCCC(=O)OCCO
inactive: [1] | [2] | [3] | [4] | [5] | [6] | [8] | [11] | [13] | [17]
active: [18] 64.9 µM

CC1CCc2nccnc21 (stereo not drawn)
not listed: [4] | [10] | [12] | [15] | [18]
inactive: all other assays above

CC(C)(C)CCCCCCOC(=O)c1ccccc1C(=O)OCCCCCCC(C)(C)C
not listed: [8] | [10] | [19]
inactive: all other assays above

CC(CO)(CO)C(=O)O
not listed: [4] | [8] | [18]
inactive: all other assays above

O=C(O)CCS
not listed: [4] | [18]
inactive: all other assays above

COc1cc(S(=O)(=O)Nc2ccccc2)c(OC)cc1N
not listed: [6] | [8] | [19] | [20]
inactive: all other assays above
